# Screening data as filed in PubChem.
# Sampled rows, rich in hits. Any-hit rate of the full collection: about 2.8%.
# PAFAH2 FP inh – inhibitors of human PAFAH2. Q99487. recombinant PAFAH2, FP-rhodamine activity probe, fluorescence polarization. inhibition, % at 3.39 µM. 0.99% of 340,000 active. AID 492956;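 active means inhibition above the mean over all tested compounds plus 3 SD, cut at about 30% in these data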;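 further: inhibitors block probe labeling of enzyme so polarization drops; 0% = enzyme with DMSO and 100% = wells lacking PAFAH2 protein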
# Fam108B inh – blocks mouse Fam108B hydrolase in RBBP9 counter-screen | inhibition, % at 9.51 µM | AID 1947 | 0.33% of 300,000 active | recombinant Fam108B, FP-Rh probe fluorescence polarization;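 active means inhibition above the screen mean inhibition plus 3 SD, computed separately per campaign, cut at about 18% in these data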;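 further: inhibitors lower polarization as less probe binds the enzyme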
# pPAFAH FP inh – inhibitors of human plasma PAF acetylhydrolase (pPAFAH); AID 463082; recombinant pPAFAH, FP-rhodamine probe fluorescence polarization; 1.5% of 330,000 active; inhibition, % at 3.39 µM; Q13093;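 active means inhibition above the mean inhibition across the screen plus 3 SD, cut at about 25% in these data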;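 further: inhibitors block binding of the rhodamine activity-based probe so polarization drops; 0% = enzyme with DMSO and 100% = wells lacking pPAFAH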
# PAFAH1B2 inh – blocks human PAF acetylhydrolase 1b catalytic subunit 2 | inhibition, % at 3.39 µM | 1.2% of 340,000 active | recombinant PAFAH1B2, FP-rhodamine activity probe, fluorescence polarization | AID 492953;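 active means inhibition above the mean of all tested compounds plus 3 SD, cut at about 24% in these data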;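 further: 0% = enzyme with DMSO and 100% = wells lacking PAFAH1B2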
# Target sequence (P68402 whole entry, looked up): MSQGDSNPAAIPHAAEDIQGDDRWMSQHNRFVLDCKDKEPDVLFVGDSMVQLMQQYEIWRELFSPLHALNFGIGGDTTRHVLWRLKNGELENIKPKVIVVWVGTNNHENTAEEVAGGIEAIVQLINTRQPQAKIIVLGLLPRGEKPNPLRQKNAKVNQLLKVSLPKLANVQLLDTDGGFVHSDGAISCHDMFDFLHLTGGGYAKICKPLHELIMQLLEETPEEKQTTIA
# PME-1 primary – PME-1 (human) inhibition; recombinant PME-1, FP-Rh probe fluorescence polarization; 0.53% of 320,000 active; AID 2130; Q9Y570; inhibition, % at 5.9 µM;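 active means inhibition above the campaign mean of all compounds plus 3 SD, cut at about 26% in these data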;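 further: competitive labeling of PME-1 active site by serine hydrolase directed probe; 0% = PME-1 with DMSO and 100% = wells lacking PME-1 enzyme; inhibitors block probe labeling so polarization falls and inhibition rises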
# PAFAH1B3 inh – inhibitors of human PAFAH1B3; Q15102; recombinant PAFAH1B3, FP-rhodamine probe, fluorescence polarization; inhibition, % at 3.39 µM; 0.28% of 340,000 active; AID 492972;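 active means inhibition above the screen-wide average of all tested compounds plus 3 SD, cut at about 25% in these data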;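 further: 0% = enzyme with DMSO only and 100% = wells lacking PAFAH1B3 protein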
# Target sequence (Q15102 whole entry, looked up): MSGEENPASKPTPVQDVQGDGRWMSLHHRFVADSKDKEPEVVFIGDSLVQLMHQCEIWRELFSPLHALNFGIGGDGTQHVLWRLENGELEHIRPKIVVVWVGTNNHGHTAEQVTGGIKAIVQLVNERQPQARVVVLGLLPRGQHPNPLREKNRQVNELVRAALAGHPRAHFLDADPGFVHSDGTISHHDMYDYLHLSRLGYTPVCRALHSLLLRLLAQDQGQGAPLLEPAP
# PAFAH2 confirm – confirmation of human PAFAH2 inhibitors | 65% of 2,300 active | inhibition, % at 3.39 µM | shares compounds with PAFAH2 FP inh | AID 493030 | recombinant PAFAH2, FP-rhodamine activity probe, fluorescence polarization;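 active means mean inhibition over three repeats above a set limit taken from the earlier primary screen, cut at about 30% in these data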;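 further: inhibitor blocks binding of rhodamine activity probe so polarization falls; 0% = enzyme with DMSO and 100% = wells lacking PAFAH2 protein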
# * marks the source's active call; other numbers are inactive results; nt = no result shown.
SMILES,PAFAH2 FP inh,Fam108B inh,pPAFAH FP inh,PAFAH1B2 inh,PME-1 primary,PAFAH1B3 inh,PAFAH2 confirm
CC1CC1C(=O)OCC(=O)Nc1cc(S(=O)(=O)N2CCCCC2)ccc1Cl (centres undefined),72.3*,nt,8.2,6.6,nt,7.2,60.2*
CC1CCN(C(=O)COC(=O)/C=C/c2ccc(Br)o2)CC1,30.3*,nt,5.9,1.4,4.0,6.6,11.1
CC(=O)c1ccc(N(CC(=O)NC2CCCC2)C(=O)CCC(=O)Nc2cc(C)on2)cc1,-1.2,-2.3,1.2,4.1,-3.2,-8.4,nt
O=C(COC(=O)c1cc(S(=O)(=O)N2CCOCC2)ccc1O)Nc1ccc2c(c1)OCO2,42.1*,nt,3.1,3.0,nt,3.3,31.6*
O=C(COC(=O)c1ccco1)Nc1ccc2c(c1)OCCO2,50.6*,2.0,-0.3,-0.3,-2.2,10.2,36.9*
CCC(CNC(=O)c1c(C)nn(-c2ccccc2)c1Cl)c1ccccc1 (centres undefined),-8.4,-0.8,6.6,3.8,2.9,7.5,nt
Cc1ccc(NC(=O)COC(=O)CCC2CCCC2)c(Br)c1,31.4*,nt,17.8,1.8,0.6,5.7,14.0
COc1ccc(/C=N/n2cnnc2)cc1Br,nt,-4.5,2.5,nt,-2.4,nt,nt
O=C(COC(=O)c1n[nH]c2ccccc12)Nc1cccc(S(=O)(=O)N2CCOCC2)c1,50.2*,nt,nt,-1.9,nt,10.0,32.3*
Nc1cc(C(=O)OCC(=O)NCc2ccc(F)cc2)ccc1Cl,55.3*,3.4,9.9,1.2,1.3,10.5,43.8*
Cc1noc(C)c1C(=O)NC(Cc1c[nH]c2ccccc12)C(=O)O (centres undefined),4.9,nt,8.6,2.7,nt,13.6,nt
O=C(O/N=C1\CCCc2ccccc21)c1cccs1,42.0*,3.7,-0.6,4.0,4.4,4.2,-5.4
NC(=O)c1nsc(C(=O)N(Cc2ccccc2Cl)C(C(=O)NCC2CCCO2)c2ccc(O)cc2)c1N (centres undefined),0.6,nt,nt,5.5,nt,3.9,nt
Cc1[nH]c2ccc(C(=O)OCC(=O)Nc3cccc(S(N)(=O)=O)c3)cc2c1C,69.3*,nt,1.9,0.5,9.4,-0.9,64.4*
Cc1cccc(-c2nc3ccccc3c3nncn23)c1,158.5*,-1.8,-6.5,-0.7,-0.2,-1.4,5.1
CCc1ccc(CNC(=O)CCS(=O)(=O)Cc2ccc(C)cc2)cc1,7.4,-4.8,5.8,8.1,-1.9,5.0,nt
COc1ccc(CC(=O)NNC(=O)CSc2ccc(C)cc2)cc1,-2.0,-1.5,-2.1,4.0,3.9,5.0,nt
CC(=O)c1cccc(N(CC(=O)NC2CCCC2)C(=O)c2csnn2)c1,-6.9,1.6,3.1,1.3,-0.7,1.8,nt
O=C(COC(=O)C12CC3CC(CC(C3)C1)C2)NC12CC3CC(CC(C3)C1)C2,90.2*,-2.7,22.8,14.1,-5.5,1.1,86.4*
O=C(COC(=O)c1cccs1)Nc1cc(S(=O)(=O)N2CCOCC2)ccc1Cl,53.3*,-2.3,1.2,2.4,4.0,-1.9,38.0*
COc1ccccc1NS(=O)(=O)c1cccc(C(=O)NCC2(N(C)C)CCCCC2)c1,1.1,2.4,-1.0,5.1,1.3,2.3,nt
Cc1ccc(C)c(S(=O)(=O)N(C)c2ccc(OC(=O)C3CCN(C(=O)Nc4ccccc4)CC3)cc2)c1,32.1*,nt,nt,-1.2,nt,3.5,17.0
CC1CCCC(NC(=O)COC(=O)/C=C/c2ccc([N+](=O)[O-])cc2)C1C (centres undefined),61.9*,nt,10.9,5.2,nt,8.9,19.6
Cc1ccc(C(=O)Oc2oc(-c3ccco3)nc2C=Nc2ccc(Cl)cc2)cc1,41.4*,1.2,10.0,-1.1,-1.6,-3.4,20.6
CC(C)C(=O)Nc1nc2cc3c(cc2s1)OCO3,3.8,-2.6,3.8,-0.8,-4.4,-2.2,nt
O=c1oc(-c2cccs2)nc2ccccc12,56.3*,2.6,-0.6,6.0,-7.6,19.3,34.6*
O=C(COC(=O)/C=C/c1ccco1)Nc1ccccc1,85.3*,-0.5,10.2,2.8,-1.2,7.9,83.0*
CCCCN(C(=O)c1oc2ccc(OCC)cc2c1C)c1c(N)n(CC(C)C)c(=O)[nH]c1=O,5.3,-7.0,3.5,-3.8,-7.2,-1.0,nt
